Assay results reported in PubChem BioAssay (NCATS).
Results filed as inconclusive are left out. Active and inactive are the calls of the source. Calls follow the shape of the dose curve; as a rule, active = well fitted inhibition curve with a large enough effect; inconclusive = small, poorly fitted or top-dose-only effect; inactive = flat fitted curve, though single readings scatter.

Tests used:
Test in all cases: qHTS profiling for inhibitors of Plasmodium falciparum proliferation (AID 504749); also: nearly all actives have a fitted effect of over 60% in size
ATS95 = details: P. falciparum in erythrocytes, SYBR Green DNA, 72 h; series mostly up to 28.7 µM
Summary of the method: (§1)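 P. falciparum-infected erythrocytes (0.3% parasitemia, 2.5% hematocrit) incubated with compound 72 h at 37 C, 5% CO2. Parasite DNA detected by SYBR Green after lysis, overnight at room temperature; normalised to 0.29 uM artemisinin and DMSO.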

C2A = details: P. falciparum in erythrocytes, SYBR Green DNA, 72 h; series mostly up to 28.7 µM
Summary of the method: as §1

CP215 = details: P. falciparum in erythrocytes, SYBR Green DNA, 72 h; series mostly up to 28.7 µM
Summary of the method: as §1

CP237 = details: P. falciparum in erythrocytes, SYBR Green DNA, 72 h; series mostly up to 28.7 µM
Summary of the method: as §1

CP238 = details: P. falciparum in erythrocytes, SYBR Green DNA, 72 h; series mostly up to 28.7 µM
Summary of the method: as §1

CP250 = details: P. falciparum in erythrocytes, SYBR Green DNA, 72 h; series mostly up to 12.8 µM
Summary of the method: as §1

CP265 = details: P. falciparum in erythrocytes, SYBR Green DNA, 72 h; series mostly up to 12.8 µM
Summary of the method: as §1

CP266 = details: P. falciparum in erythrocytes, SYBR Green DNA, 72 h; series mostly up to 12.8 µM
Summary of the method: as §1

CP269 = details: P. falciparum in erythrocytes, SYBR Green DNA, 72 h; series mostly up to 28.7 µM
Summary of the method: as §1

CP286 = details: P. falciparum in erythrocytes, SYBR Green DNA, 72 h; series mostly up to 28.7 µM
Summary of the method: as §1

CP305 = details: P. falciparum in erythrocytes, SYBR Green DNA, 72 h; series mostly up to 28.7 µM
Summary of the method: as §1

CP325 = details: P. falciparum in erythrocytes, SYBR Green DNA, 72 h; series mostly up to 28.7 µM
Summary of the method: as §1

CP329 = details: P. falciparum in erythrocytes, SYBR Green DNA, 72 h; series mostly up to 28.7 µM
Summary of the method: as §1

DIV30 = details: P. falciparum in erythrocytes, SYBR Green DNA, 72 h; series mostly up to 28.7 µM
Summary of the method: as §1

GB4 = details: P. falciparum in erythrocytes, SYBR Green DNA, 72 h; series mostly up to 28.7 µM
Summary of the method: as §1

HB3 = details: P. falciparum in erythrocytes, SYBR Green DNA, 72 h; series mostly up to 28.7 µM
Summary of the method: as §1

P93_24 = details: P. falciparum in erythrocytes, SYBR Green DNA, 72 h; series mostly up to 28.7 µM
Summary of the method: as §1

PAD = details: P. falciparum in erythrocytes, SYBR Green DNA, 72 h; series mostly up to 28.7 µM
Summary of the method: as §1

PC26 = details: P. falciparum in erythrocytes, SYBR Green DNA, 72 h; series mostly up to 28.7 µM
Summary of the method: as §1

SC27B = details: P. falciparum in erythrocytes, SYBR Green DNA, 72 h; series mostly up to 28.7 µM
Summary of the method: as §1

Measured: Potency

CCCC[N+]1(C)C2CC(OC(=O)C(CO)c3ccccc3)CC1C1OC12 (stereo not given)
inactive: all assays above

CC(C)(O)C1C2OC(=O)C1[C@]1(O)C[C@H]3O[C@]34C(=O)O[C@H]2[C@]14C (stereo not given in full) (tested in a mixture with another compound)
inactive: all assays above

Oc1ccc2c3c1O[C@H]1[C@@H](O)CC[C@@]4(O)C(C2)N(CC2CCC2)CCC314 (stereo not given in full)
inactive: all assays above
